Bioassay records as filed in PubChem BioAssay.
Compounds with a hit are over-represented: about 5.8% of the library has one in this group of screens.
KB-3-1 tox – KB-3-1 parental cell cytotoxicity. KB-3-1 viability, CellTiter-Glo ATP luminescence, 72 h. Potency, µM (top dose mostly 46.1 µM), actives largely listed as cytotoxic. 400,000 compounds, 1.4% hits; note: % is set by controls: 0 for no effect and ±100 for the full control effect; nearly all actives have a fitted effect of over 60% in size
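Here the drug-naive KB-3-1 line serves as comparator for MDR sub-line selectivity; cells received compound titrations, 72 h at 37 °C, then CellTiter-Glo readout.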
PINK1 modulator – changes PINK1 expression | PINK1 immunofluorescence, high-content cytometry, 24 h | Potency, µM (titrated, usually from 76.6 µM), for the others: at the top dose activation (PINK1 increase), most hits filed as activators | 410,000 compounds, 0.2% hits | AID 624263; active = well fitted activation curve with a large enough effect; inconclusive = small, poorly fitted or top-dose-only effect; cell line not stated here; note: % of control where 0% means no effect; nearly all actives have a fitted effect of over 65% in size
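Measures PINK1 amount and localization on or inside mitochondria by immunofluorescence. Stable cells get compounds at 5 concentrations for 24 hours before fixation and staining; CCCP controls included.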
SW480 rerep – inducers of DNA re-replication in SW480 colon cancer cells; SW480 DNA re-replication, Hoechst DNA content imaging, 48 h; Potency, µM (series often up to 46.1 µM), for inactives: at the highest dose re-replication activation, most hits filed as activators; 340,000 compounds, 1.8% hits; note: % of control where 0% means no effect; nearly all actives have a fitted effect of over 55% in size
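DNA re-replication was detected as more nuclei of elevated Hoechst intensity after 48 hr exposure to compound (23 nL pinned per well of 250 cells).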
MCF10A rereplic – DNA re-replication induction in MCF 10a cells; AID 624296; MCF 10A DNA re-replication, Hoechst nuclear intensity, 48 h; 350,000 compounds, 2.9% hits; Potency, µM (series often up to 46.1 µM), for inactives: at the top dose activity, positive = re-replication, hits mostly activators; note: % of control where 0% means no effect; nearly all actives have a fitted effect of over 50% in size
KB-V1 MDR tox – kills drug-selected multidrug resistant KB-V1 cells; Potency, µM (highest dose often 46.1 µM), usual class: cytotoxic; 400,000 compounds, 3.4% hits; KB-V1 MDR cells viability, CellTiter-Glo, 72 h; note: % is set by controls: 0 for no effect and ±100 for the full control effect; nearly all actives have a fitted effect of over 60% in size
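In this primary screen, KB-V1 cells overexpressing P-gp are incubated with library compounds (lowest to highest concentration) for 72 h at 37 degrees C before a luminescent ATP viability read.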
ALOX12 inh – inhibitors of human 12S-lipoxygenase ALOX12 | purified 12hLO, xylenol orange hydroperoxide absorbance | 580,000 compounds, 1.1% hits | Potency, µM (doses to about 108 µM), for inactives: top-dose activity change, negative = inhibition, actives largely listed as inhibitors | P18054 | AID 1671190; note: % is set by controls: 0 for no effect and ±100 for the full control effect
Target sequence (P18054 whole entry, looked up): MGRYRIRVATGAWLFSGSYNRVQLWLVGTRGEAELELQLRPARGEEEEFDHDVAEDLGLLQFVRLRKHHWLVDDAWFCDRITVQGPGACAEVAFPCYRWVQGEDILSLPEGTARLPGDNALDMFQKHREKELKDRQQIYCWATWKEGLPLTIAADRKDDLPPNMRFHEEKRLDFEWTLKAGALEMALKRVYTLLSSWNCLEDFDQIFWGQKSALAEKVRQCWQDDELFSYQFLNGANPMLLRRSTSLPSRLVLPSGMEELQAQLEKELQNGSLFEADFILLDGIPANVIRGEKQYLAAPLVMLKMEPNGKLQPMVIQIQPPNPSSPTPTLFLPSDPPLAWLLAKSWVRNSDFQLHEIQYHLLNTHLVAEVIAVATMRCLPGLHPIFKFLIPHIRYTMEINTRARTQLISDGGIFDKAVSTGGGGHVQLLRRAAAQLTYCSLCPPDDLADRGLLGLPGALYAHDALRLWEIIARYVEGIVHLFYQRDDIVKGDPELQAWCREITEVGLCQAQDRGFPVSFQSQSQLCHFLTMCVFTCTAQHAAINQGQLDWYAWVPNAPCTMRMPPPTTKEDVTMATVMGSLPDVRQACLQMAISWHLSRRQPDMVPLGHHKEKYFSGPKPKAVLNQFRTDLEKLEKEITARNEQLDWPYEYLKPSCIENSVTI
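Purified human 12hLO at 150 nM in 25 mM Hepes, 0.01% Triton X-100, pH 7.0, preincubated 15 min at room temperature with compound. Reaction started with 40 uM arachidonic acid, 30 min at room temperature. Hydroperoxide measured by Fe-xylenol orange, 573/405 nm absorbance ratio.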
* hit, by the source's call; i = inactive; ? = inconclusive; . = no result shown; ! = repeats disagree; [ ] = dose if it differs, or a comment. Unless noted, calls come from the whole dose curve; as a rule, active = well fitted curve in the direction sought with a large enough effect; inconclusive = small, poorly fitted or top-dose-only effect, or another doubt; inactive = no such curve, though single readings can be large; an effect the other way counts as inactive or inconclusive. Potency is the fitted concentration of half-maximal effect.

SMILES	KB-3-1 tox	PINK1 modulator	SW480 rerep	MCF10A rereplic	KB-V1 MDR tox	ALOX12 inh
COCCNC(=O)C1CC(c2cccc([N+](=O)[O-])c2)=NO1 (centres undefined)	i	-1%	?	13%	i	-12%
CCOc1ccc(NC(=O)N2CC=C(c3c[nH]c4ccccc34)CC2)cc1	23µM*	10%	.	.	?	-28%
COc1ccc(Br)cc1C(=O)Nc1cccc(NC(=O)c2ccco2)c1	i	1%	-9%	5%	9.2µM*	0%
Oc1cccc(C=Nc2cccc3ccccc23)c1O	i	0%	18µM*	18µM*	i	?
COC(=O)c1sc2ccccc2c1NC(=O)c1ccc(S(=O)(=O)N2CCCCC2)cc1	i	0%	-1%	2%	i	-19%
COc1ccc(NC(C)=O)cc1S(=O)(=O)N1CCc2ccccc21	i	3%	-6%	?	i	0%
CS(=O)Cc1cccc(C(=O)NCC(C)(C)c2ccccc2)c1 (centres undefined)	.	.	.	.	.	9%
Cc1ccc(-c2cccc(C3CC=CC4C3C(=O)N(Cc3ccccc3)C4c3cc(C)ccc3F)c2)cc1 (centres undefined)	21µM*	?	-1%	-1%	i	8%
CCOc1ccc(N/C(N)=N/c2nc(CSc3nnc(C)s3)cc(=O)[nH]2)cc1	0.73µM*	12%	?	?	?	-4%
Cn1c(SCC(=O)Nc2ccccc2-c2ccccc2)nnc1-c1ccco1	i	0%	?	10%	18µM*	9%
Cn1c(=O)oc2cc(S(=O)(=O)N3CCCC(C(=O)N4CCN(c5cccc(Cl)c5)CC4)C3)ccc21 (centres undefined)	21µM*	5%	.	.	i	-7%
Cn1c(SCC(=O)Nc2cc(Cl)cc(Cl)c2)nnc1-c1ccc2nonc2c1	i	-2%	18µM*	18µM*	?	?
Cc1cccc(OCCc2noc(C3CCCCN3S(=O)(=O)c3cn(C)cn3)n2)c1 (centres undefined)	.	.	.	.	.	40%
COc1ccc(-c2noc(C3CCCN(S(=O)(=O)c4cccc(Cl)c4)C3)n2)cc1OC (centres undefined)	?	-1%[38.3 µM]	2%	?	5.2µM*	-12%
Cc1ccc(C(=O)O)cc1C	.	.	.	.	.	6%
CCS(=O)(=O)c1nc(-c2ccc(Cl)cc2)cc(C(F)(F)F)n1	.	.	.	.	.	4%
COc1cc(S(=O)(=O)N(Cc2ccco2)C2CCCC2)ccc1-n1cnnn1	i	-4%[38.3 µM]	0%	10%	i	-23%[57.4 µM]
Cc1ccc(C(=O)N(C)CC(=O)Nc2cccc(F)c2)cc1S(=O)(=O)N1CCCCC1	i	0%	129%	1%	i	-7%
O=C(CNC(=S)NC(=O)c1ccc(Cl)cc1)c1ccccc1	i	8%	-32%	-28%	i	?
COc1ccccc1C(=O)n1nc(-c2ccccc2)nc1NCc1ccco1	i	1%[38.3 µM]	-8%	-4%	?	2%
COc1ccccc1NS(=O)(=O)c1cccc(C(=O)N2CCCC2)c1	i	0%	-3%	-11%	?	-16%
COc1cccc(Oc2c(C)oc3cc(OC(=O)N4CCOCC4)ccc3c2=O)c1	.	.	.	.	.	-3%
CCN(CC)C(=O)C[C@@H]1c2nc(NC(=O)c3ccc(OC)cc3)sc2C[C@@H]2[C@](C)(CO)[C@H](O)CC[C@]21C	.	.	.	.	.	-23%
CC(C)CCCCCCCCCCCCC(=O)NCC(=O)NC1C(C)OC(Nc2ncnc3nc[nH]c23)C(O)C1O (centres undefined)	0.01µM*	-2%	30%	23%	?	-18%
CC(=O)Oc1ccc2c(c1)CCC1C2CCC2(C)C(OC(C)=O)CCC12 (centres undefined)	?	3%	0%	?	10µM*	30%
SMILES	KB-3-1 tox	PINK1 modulator	SW480 rerep	MCF10A rereplic	KB-V1 MDR tox	ALOX12 inh
O=C(Nc1ccccc1)N1CCc2nc(C3CC3)nc(-c3ccc(Cl)cc3)c2C1	.	.	.	.	.	17%
Cc1oncc1C(=O)Nc1ccc2ccccc2c1	i	0%	-8%	-2%	?	213%
Cc1nn2cc(-c3cccc(Cl)c3)cnc2c1Cl	13µM*	2%	6.5µM*	9.2µM*	5.8µM*	15%
COc1ccc(C(=O)N/N=C/c2cc(Br)ccc2O)cc1OC	?	5%	?	?	21µM*	?
O=c1[nH][nH]c(-c2ccccc2O)c1C(C[N+](=O)[O-])c1ccc(Br)cc1 (centres undefined)	i	-2%	?	?	i	?
COc1ccc(NC(=O)CSc2nc3sc(C)cc3c(=O)n2C)c(OC)c1	i	2%	-2%	3%	8.2µM*	17%
Cc1c(C#N)c(NC(=O)CCl)n(Cc2ccccc2)c1C	10µM*	0%	?	?	?	-10%
COc1cccc(/C=N\NC(=O)c2ccc(Cn3cc(Br)c([N+](=O)[O-])n3)o2)c1O	?	2%	0.73µM*	?	?	-16%
Cc1cccc(OCC(=O)Nc2ccc(-c3nc4ccc(C)cc4o3)cc2)c1	.	.	.	.	.	-33%
Cc1ccc(NC(=O)C(Sc2nnc(-c3ccoc3C)o2)c2ccccc2)cc1Cl (centres undefined)	.	.	.	.	.	-4%
O=C(CNC(=O)c1ccccc1Br)N/N=C/c1ccccc1O	?	-1%	?	?	?	?
O=C(CS(=O)c1ccccc1[N+](=O)[O-])Oc1ccc(Br)cc1 (centres undefined)	i	2%	-1%	-1%	i	-14%
Cc1cccc(OCCC(=O)OC(C)C(=O)Nc2ccc(S(N)(=O)=O)cc2)c1 (centres undefined)	.	.	.	.	.	38%
O=C(CSc1ccccn1)c1ccc2c(c1)OCCO2	.	.	.	.	.	-31%
N#CCCN1CCN(CCC#N)c2ccccc21	?	-2%	-1%	5%	?	28µM*
O=C(OCc1ccc(Br)cc1)c1cc([N+](=O)[O-])ccc1N1CCOCC1	5.8µM*	4%	.	.	1.3µM*	8%
O=C(COC(=O)c1cc([N+](=O)[O-])ccc1Cl)c1cc2ccccc2o1	.	.	.	.	.	40µM*
NC(c1ccccc1)c1nnc2n1CCN(C(=O)N1CCCC1)C2 (centres undefined)	.	.	.	.	.	7.9µM*
Oc1ccc(CN2CCCc3ccccc32)c2cccnc12	23µM*	?	11%	20%	?	.
CSc1ccccc1NC(=O)Cn1c(-c2cscn2)nc2ccccc21	i	0%[38.3 µM]	-9%	21%	16µM*	3%
COc1ccc(NC2CC(=O)N(C(C)C)C2=O)cc1 (centres undefined)	i	2%[38.3 µM]	1%	-7%	i	4µM*
Cn1c(CN2CCCCC2)nc2cc(NC(=O)c3cccc(Br)c3)ccc21	18µM*!	-1%	17%	?	?	-6%
CC(Sc1nnnn1-c1ccc(Cl)cc1)C(=O)NCC(=O)Nc1ccc(F)c(F)c1F (centres undefined)	i	3%	2%	14%	16µM*	1%
C=C1C(=O)[C@@]23[C@H](O)C[C@@H]4C(C)(C)CC[C@H](O)[C@]4(C)[C@@H]2C[C@H](O)[C@@H]1[C@H]3O	?	9%	2.6µM*	6.5µM*	?	17%
